# The full list was thinned out, with the strongest signals kept by preference.
# Tests used:
# Assay in all cases: glycan array binding signal (z-score within array); higher = stronger binding
# Conditions in all cases: glycan notation: IUPAC condensed, linker removed
# [1] = target: Fuc(a1-2)Gal(b1-3)GlcNAc(b1-2)Man(a1-3)[Fuc(a1-2)Gal(b1-3)GlcNAc(b1-2)Man(a1-6)]Man(b1-4)GlcNAc(b1-4)GlcNAc
# Outline: (§1)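 From the Consortium for Functional Glycomics database, 3228 arrays were curated, keeping only those whose protein sequence was available. Binding is given as a within-array Z-score averaged across arrays sharing a protein sequence and across linkers. Negative Z-scores can be read as non-binding.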
# [2] = target: Fuc(a1-2)Gal(b1-4)GlcNAc(b1-3)GalNAc
# Outline: as §1
# [3] = target: Fuc(a1-2)[GalNAc(a1-3)]Gal(b1-4)[Fuc(a1-3)]GlcNAc(b1-3)GalNAc
# Outline: as §1
# Fuc(a1-3)GlcNAc = target: Fuc(a1-3)GlcNAc
# Outline: as §1
# Gal(a1-2)Gal = target: Gal(a1-2)Gal
# Outline: as §1
# [4] = target: Gal(a1-3)Gal(b1-3)GlcNAc(b1-2)Man(a1-3)[Gal(a1-3)Gal(b1-3)GlcNAc(b1-2)Man(a1-6)]Man(b1-4)GlcNAc(b1-4)GlcNAc
# Outline: as §1
# [5] = target: Gal(a1-3)Gal(b1-3)[Fuc(a1-4)]GlcNAc(b1-2)Man(a1-3)[Gal(a1-3)Gal(b1-3)[Fuc(a1-4)]GlcNAc(b1-2)Man(a1-6)]Man(b1-4)GlcNAc(b1-4)GlcNAc
# Outline: as §1
# [6] = target: Gal(a1-3)Gal(b1-4)GlcNAc(b1-3)GalNAc
# Outline: as §1
# [7] = target: Gal(a1-3)Gal(b1-4)[Fuc(a1-3)]GlcNAc
# Outline: as §1
# Gal(b1-3)Gal = target: Gal(b1-3)Gal
# Outline: as §1
# Gal(b1-3)Gal(b1-4)GlcNAc = target: Gal(b1-3)Gal(b1-4)GlcNAc
# Outline: as §1
# Gal(b1-3)GalNAc = target: Gal(b1-3)GalNAc
# Outline: as §1
# [8] = target: Gal(b1-3)GalNAc(a1-3)[Fuc(a1-2)]Gal(b1-4)Glc
# Outline: as §1
# [9] = target: Gal(b1-3)GalNAc(a1-3)[Fuc(a1-2)]Gal(b1-4)GlcNAc
# Outline: as §1
# Gal(b1-3)GalNAc(b1-3)Gal = target: Gal(b1-3)GalNAc(b1-3)Gal
# Outline: as §1
# [10] = target: Gal(b1-3)GalNAc(b1-4)Gal(b1-4)Glc
# Outline: as §1
# [11] = target: Gal(b1-3)GlcNAc(b1-2)[Gal(b1-3)GlcNAc(b1-6)]Man(a1-6)[Gal(b1-3)GlcNAc(b1-2)Man(a1-3)]Man(b1-4)GlcNAc(b1-4)GlcNAc
# Outline: as §1
# [12] = target: Gal(b1-3)GlcNAc(b1-3)Gal(b1-4)GlcNAc(b1-2)Man(a1-3)[Gal(b1-3)GlcNAc(b1-3)Gal(b1-4)GlcNAc(b1-2)Man(a1-6)]Man(b1-4)GlcNAc(b1-4)GlcNAc
# Outline: as §1
# [13] = target: Gal(b1-3)GlcNAc(b1-3)Gal(b1-4)GlcNAc(b1-6)[Gal(b1-3)GlcNAc(b1-3)]Gal(b1-4)Glc
# Outline: as §1
# [14] = target: Gal(b1-3)GlcNAc(b1-6)Gal(b1-4)GlcNAc
# Outline: as §1
# [15] = target: Gal(b1-3)[Fuc(a1-4)]GlcNAc(b1-3)Gal(b1-3)[Fuc(a1-4)]GlcNAc
# Outline: as §1
# [16] = target: Gal(b1-3)[Neu5Ac(a2-6)]GalNAc
# Outline: as §1
# Gal(b1-4)Glc = target: Gal(b1-4)Glc
# Outline: as §1
# Gal(b1-4)GlcNAc = target: Gal(b1-4)GlcNAc
# Outline: as §1
# [17] = target: Gal(b1-4)GlcNAc(b1-3)Gal(b1-4)GlcNAc(b1-2)Man(a1-3)[Gal(b1-4)GlcNAc(b1-3)Gal(b1-4)GlcNAc(b1-2)Man(a1-6)]Man(b1-4)GlcNAc(b1-4)GlcNAc
# Outline: as §1
# [18] = target: Gal(b1-4)GlcNAc(b1-3)Gal(b1-4)GlcNAc(b1-2)Man(a1-3)[Gal(b1-4)GlcNAc(b1-3)Gal(b1-4)GlcNAc(b1-2)Man(a1-6)]Man(b1-4)GlcNAc(b1-4)[Fuc(a1-6)]GlcNAc
# Outline: as §1
# [19] = target: Gal(b1-4)GlcNAc(b1-3)Gal(b1-4)GlcNAc(b1-3)Gal(b1-4)GlcNAc(b1-3)Gal(b1-4)GlcNAc(b1-2)Man(a1-3)[Gal(b1-4)GlcNAc(b1-3)Gal(b1-4)GlcNAc(b1-3)Gal(b1-4)GlcNAc(b1-3)Gal(b1-4)GlcNAc(b1-2)Man(a1-6)]Man(b1-4)GlcNAc(b1-4)GlcNAc
# Outline: as §1
# [20] = target: Gal(b1-4)GlcNAc(b1-3)Gal(b1-4)GlcNAc(b1-3)Gal(b1-4)GlcNAc(b1-3)Gal(b1-4)GlcNAc(b1-3)Gal(b1-4)GlcNAc(b1-2)Man(a1-3)[Gal(b1-4)GlcNAc(b1-3)Gal(b1-4)GlcNAc(b1-3)Gal(b1-4)GlcNAc(b1-3)Gal(b1-4)GlcNAc(b1-3)Gal(b1-4)GlcNAc(b1-2)Man(a1-6)]Man(b1-4)GlcNAc(b1-4)[Fuc(a1-6)]GlcNAc
# Outline: as §1
# [21] = target: Gal(b1-4)GlcNAc(b1-6)[Gal(b1-3)]GalNAc
# Outline: as §1
# [22] = target: Gal3S(b1-3)[Fuc(a1-4)]GlcNAc
# Outline: as §1
# GalNAc(a1-3)GalNAc = target: GalNAc(a1-3)GalNAc
# Outline: as §1
# [23] = target: GalNAc(b1-4)GlcNAc(b1-2)Man(a1-3)[GalNAc(b1-4)GlcNAc(b1-2)Man(a1-6)]Man(b1-4)GlcNAc(b1-4)GlcNAc
# Outline: as §1
# [24] = target: GalNAc(b1-4)GlcNAc(b1-3)GalNAc(b1-4)GlcNAc
# Outline: as §1
# GlcA(b1-6)Gal = target: GlcA(b1-6)Gal
# Outline: as §1
# [25] = target: GlcNAc(a1-4)Gal(b1-4)GlcNAc
# Outline: as §1
# [26] = target: GlcNAc(b1-3)Gal(b1-4)GlcNAc
# Outline: as §1
# [27] = target: GlcNAc(b1-3)Gal(b1-4)GlcNAc(b1-6)[Gal(b1-3)]GalNAc
# Outline: as §1
# [28] = target: GlcNAc(b1-3)Gal(b1-4)GlcNAc(b1-6)[GlcNAc(b1-3)Gal(b1-3)]GalNAc
# Outline: as §1
# [29] = target: GlcNAc(b1-3)Gal(b1-4)GlcNAc(b1-6)[GlcNAc(b1-3)]Gal(b1-4)GlcNAc
# Outline: as §1
# [30] = target: Kdn(a2-3)Gal(b1-4)[Fuc(a1-3)]GlcNAc
# Outline: as §1
# [31] = target: Neu5Ac(a2-3)Gal(b1-4)GlcNAc(b1-2)Man(a1-3)[Neu5Ac(a2-3)Gal(b1-4)GlcNAc(b1-2)Man(a1-6)]Man(b1-4)GlcNAc(b1-4)GlcNAc
# Outline: as §1
# [32] = target: Neu5Ac(a2-3)Gal(b1-4)GlcNAc(b1-3)Gal(b1-3)GlcNAc
# Outline: as §1
# [33] = target: Neu5Ac(a2-3)Gal(b1-4)GlcNAc(b1-3)Gal(b1-4)GlcNAc(b1-3)GalNAc
# Outline: as §1
# [34] = target: Neu5Ac(a2-3)Gal(b1-4)GlcNAc(b1-3)Gal(b1-4)GlcNAc(b1-6)[Gal(b1-3)]GalNAc
# Outline: as §1
# [35] = target: Neu5Ac(a2-6)Gal(b1-4)GlcNAc(b1-2)Man(a1-3)Man(b1-4)GlcNAc(b1-4)GlcNAc
# Outline: as §1
# [36] = target: Neu5Ac(a2-6)Gal(b1-4)GlcNAc(b1-2)Man(a1-3)[Man(a1-6)]Man(b1-4)GlcNAc(b1-4)GlcNAc
# Outline: as §1
# [37] = target: Neu5Ac(a2-6)Gal(b1-4)GlcNAc(b1-2)Man(a1-6)[Man(a1-3)]Man(b1-4)GlcNAc(b1-4)GlcNAc
# Outline: as §1
# [38] = target: Neu5Ac(a2-6)Gal(b1-4)GlcNAc(b1-3)[Neu5Ac(a2-6)Gal(b1-4)GlcNAc(b1-6)]GalNAc
# Outline: as §1
# [39] = target: Neu5Ac(a2-6)GlcNAc(b1-4)GlcNAc(b1-4)GlcNAc
# Outline: as §1
# [40] = target: Neu5Ac(a2-8)Neu5Ac(a2-3)Gal(b1-3)GalNAc(b1-4)[Neu5Ac(a2-3)]Gal(b1-4)Glc
# Outline: as §1
# [41] = target: Neu5Ac(a2-8)Neu5Ac(a2-8)Neu5Ac(a2-8)Neu5Ac(a2-3)[GalNAc(b1-4)]Gal(b1-4)Glc
# Outline: as §1
# [42] = target: Neu5Gc(b2-6)Gal(b1-4)GlcNAc
# Outline: as §1
binder,measurement,setting,value
"CFEM-PPm (Pichia pastoris), F2QPV1 (protein) AVATPPACLLACAAEVVKESSDCDALNNIQCICENEGSAIHACLESTCPDGLSSTALQSFEDVCE",glycan array binding signal (z-score),[1],-0.289
same,glycan array binding signal (z-score),[2],1.77
same,glycan array binding signal (z-score),[3],3.4
same,glycan array binding signal (z-score),Fuc(a1-3)GlcNAc,-0.301
same,glycan array binding signal (z-score),Gal(a1-2)Gal,-0.447
same,glycan array binding signal (z-score),[4],0.425
same,glycan array binding signal (z-score),[5],-0.006
same,glycan array binding signal (z-score),[6],-0.284
same,glycan array binding signal (z-score),[7],-0.203
same,glycan array binding signal (z-score),Gal(b1-3)Gal,5.41
same,glycan array binding signal (z-score),Gal(b1-3)Gal(b1-4)GlcNAc,6.22
same,glycan array binding signal (z-score),Gal(b1-3)GalNAc,3.57
same,glycan array binding signal (z-score),[8],0.271
same,glycan array binding signal (z-score),[9],0.224
same,glycan array binding signal (z-score),Gal(b1-3)GalNAc(b1-3)Gal,5.7
same,glycan array binding signal (z-score),[10],14.7
same,glycan array binding signal (z-score),[11],-0.203
same,glycan array binding signal (z-score),[12],-0.305
same,glycan array binding signal (z-score),[13],-0.017
same,glycan array binding signal (z-score),[14],-0.102
same,glycan array binding signal (z-score),[15],-0.034
same,glycan array binding signal (z-score),[16],7.18
same,glycan array binding signal (z-score),Gal(b1-4)Glc,-0.356
same,glycan array binding signal (z-score),Gal(b1-4)GlcNAc,-0.105
same,glycan array binding signal (z-score),[17],1.53
same,glycan array binding signal (z-score),[18],-0.026
same,glycan array binding signal (z-score),[19],-0.09
same,glycan array binding signal (z-score),[20],-0.233
same,glycan array binding signal (z-score),[21],1.67
same,glycan array binding signal (z-score),[22],-0.262
same,glycan array binding signal (z-score),GalNAc(a1-3)GalNAc,-0.194
same,glycan array binding signal (z-score),[23],0.149
same,glycan array binding signal (z-score),[24],-0.226
same,glycan array binding signal (z-score),GlcA(b1-6)Gal,2.41
same,glycan array binding signal (z-score),[25],-0.205
same,glycan array binding signal (z-score),[26],0.308
same,glycan array binding signal (z-score),[27],0.543
same,glycan array binding signal (z-score),[28],-0.173
same,glycan array binding signal (z-score),[29],-0.353
same,glycan array binding signal (z-score),[30],0.034
same,glycan array binding signal (z-score),[31],-0.218
same,glycan array binding signal (z-score),[32],-0.197
same,glycan array binding signal (z-score),[33],-0.282
same,glycan array binding signal (z-score),[34],0.598
same,glycan array binding signal (z-score),[35],-0.215
same,glycan array binding signal (z-score),[36],-0.253
same,glycan array binding signal (z-score),[37],-0.345
same,glycan array binding signal (z-score),[38],0.043
same,glycan array binding signal (z-score),[39],-0.354
same,glycan array binding signal (z-score),[40],0.442
same,glycan array binding signal (z-score),[41],-0.319
same,glycan array binding signal (z-score),[42],-0.034

# — the supplement of paper PMC8728848
